Experiment [1] relates to Zika virus NS2B-NS3 protease (unlinked complex). Description: Primary screen GU Rhodamine qHTS for Zika virus inhibitors: Unlinked NS2B-NS3 protease assay (AID 1347159). Also: % is scaled to controls: 0 for no effect and ±100 for the full control effect; nearly all actives have a fitted effect of over 60% in size. In a few lines: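 Buffer 10 mM Tris-HCl pH 8.0, 0.01% Tween 20. Unlinked protease 25 nM; compound preincubation 15 min, RT, protected from light. Substrate Rhod110, 1.5 microM; ~15% conversion in 15 min.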

Experiment [2] has as its system Zika virus NS2B-NS3 protease (linked construct). The experiment can be described thus: Primary screen NINDS Rhodamine qHTS for Zika virus inhibitors (AID 1347160). Also: nearly all actives have a fitted effect of over 55% in size. As to activity change, negative = inhibition: % is scaled to controls: 0 for no effect and ±100 for the full control effect. In a few lines: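 Aprotinin served as in-plate control. Conditions: 25 nM linked NS2B-NS3, pH 8.0 Tris buffer, titrated compounds, 15 min preincubation and 15 min reaction with 1.5 microM Rhod110 substrate at room temperature.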
A general note: In qHTS, concentration-response curves come from the screen itself.

The target in experiment [3] is Calcium and integrin-binding protein 1 (Homo sapiens) (UniProt Q99828). Description: Primary qHTS for Identification of Calcium Integrin Binding Protein 1 (CIB1) Competitor (AID 1508620).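 Also: GST tagged CIB1 binding a fluorescein labelled alphaIIb integrin peptide tracer; top concentration of the series differs between compounds; % is scaled to controls: 0 for no effect and ±100 for the full control effect.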 An outline of the steps: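 Fluorescence polarization competition: CIB1-GST (1 uM final) preincubated with compound 15 min at room temperature, then FITC-labeled alphaIIb peptide (100 nM final) added for another 15 min. Polarization read at Ex 480/Em 540.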
Chain of Calcium and integrin-binding protein 1 (Homo sapiens) (Q99828 whole entry, looked up): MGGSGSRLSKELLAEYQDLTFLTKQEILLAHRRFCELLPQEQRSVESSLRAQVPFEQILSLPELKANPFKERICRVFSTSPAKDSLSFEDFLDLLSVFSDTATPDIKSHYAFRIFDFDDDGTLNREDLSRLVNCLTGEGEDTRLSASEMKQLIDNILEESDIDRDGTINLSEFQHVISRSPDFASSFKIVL

Experiment [4] deals with Glutathione peroxidase 1 (Homo sapiens) (UniProt P07203). The experiment can be described thus: Primary qHTS Assay for Inhibitors of Recombinant Selenoprotein Glutathione Peroxidase 1 (GPX1) (AID 1845191). Also: nearly all actives have a fitted effect of over 65% in size. As to activity, negative = inhibition: % is scaled to controls: 0 for no effect and ±100 for the full control effect. An outline of the steps:
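GPX1 10 nM, GR 100 nM, GSH 1 mM, NADPH 0.5 mM, CHP 0.5 mM (final). 30-min cpd preincubation, RT. Ex340/Em450 read t=0, t=15 min.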

Experiment [5] addresses Phospholipid hydroperoxide glutathione peroxidase GPX4 (Homo sapiens) (UniProt P36969). Description: Primary qHTS Assay for Inhibitors of Recombinant Selenoprotein Glutathione Peroxidase 4 (GPX4) (AID 1845192). Also: % is scaled to controls: 0 for no effect and ±100 for the full control effect; nearly all actives have a fitted effect of over 65% in size. In a few lines:
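qHTS, GR-coupled: GPX4 200 nM + cpd 30 min RT → GSH 1 mM, NADPH 0.5 mM, GR 100 nM → CHP 0.5 mM start; fluor 340/450 at t0 and t15 min; no-enzyme wells as control.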

In experiment [6] the target is Luciferin 4-monooxygenase (Photinus pyralis) (UniProt P08659). The experiment can be described thus: Primary firefly luciferase (FLuc) qHTS assay for identification of artifact compounds. (AID 1845220). Also: nearly all actives have a fitted effect of over 60% in size.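 As to activity change, negative = inhibition: plate controls were DMSO vehicle for no effect and no enzyme for full effect.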 The following applies: outcome: dose series up to 54.1 µM unless noted. An outline of the steps:
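In this counter-screen for luciferase artifacts, test compounds met substrate (10 uM each luciferin and ATP) before 10 nM enzyme started the reaction. Light output was measured 5 min later.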

A short description of experiment [7]: Primary fluorescence-based thiol-reactive (MSTI) qHTS assay for identification of artifact compounds. (AID 1845221).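 Also: thiol-reactive compounds lower the probe fluorescence signal; nearly all actives have a fitted effect of over 65% in size.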 In a few lines:
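One-hour, room-temperature, dark incubation of compound with 4 uM MSTI in PBS (pH 7.4, 2% DMSO) precedes a fluorescence read at 525 nm excitation, 598 nm emission; Hill-equation fitting yields concentration-response values.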

For experiment [8], the system named is Nanoluciferase (engineered Oplophorus gracilirostris luciferase). The experiment can be described thus: Primary Nanoluciferase (NLuc) qHTS assay for identification of artifact compounds. (AID 1845222).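 Also: NLuc secreted into diluted conditioned medium of S16 cells.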 In a few lines:
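Using secreted nanoluciferase in S16 culture medium (0.22 um filtered, 1:55 dilution), compounds were preincubated 15 min at RT. Signal was generated with Nano-Glo reagent (1:100) over 5 min.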

A further experiment has as its system CRL-7250. The experiment can be described thus: Cytotoxic Profiling of Annotated Libraries Using Quantitative High-Throughput Screening (AID 1296008). Also: nearly all actives have a fitted effect of over 60% in size. Also: potency is read from the fitted curve at half-maximal effect. As to max response: % is scaled to controls: 0 for no effect and ±100 for the full control effect. The following applies: Five cell lines viability, CellTiter-Glo ATP luminescence, 48-72 h; max response: hits give low values. In a few lines:
(§1)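 Compounds were pin-transferred onto cells and incubated 48 or 72 hr at 37 degree Celsius, 95% humidity. CellTiter-Glo was added, plates sat 10 min at room temperature, then ATP-coupled luminescence was imaged as the viability read-out.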
For orientation: In ATP-based viability assays light output follows the ATP content of the culture.

The test system of a further experiment is NIH3T3. The description is as above. The following applies: Five cell lines viability, CellTiter-Glo ATP luminescence, 48-72 h; max response: hits give low values. In a few lines:
as §1

In another experiment the test system is C33A. Description: Primary qHTS to identify gynecologic anti-cancer compounds using libraries of approved drugs and bioactive compounds (AID 1345084). Also: nearly all actives have a fitted effect of over 55% in size. Also: potency is read from the fitted curve at half-maximal effect. The settings on record: Gynecologic cancer cell panel viability, ATPlite luminescence, 48 h; series mostly up to 57.5 µM. An outline of the steps:
(§2)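 In this quantitative HTS, cell killing is estimated from loss of ATP-dependent luciferase light. Cells see five compound concentrations over a 48 h exposure.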

A further experiment relates to CAOV3. Described as above. The following applies: Gynecologic cancer cell panel viability, ATPlite luminescence, 48 h; series mostly up to 57.5 µM. In a few lines: as §2
Another experiment relates to CASKI. The description is as above. The settings on record: Gynecologic cancer cell panel viability, ATPlite luminescence, 48 h; series mostly up to 57.5 µM. An outline of the steps: as §2
The subject of the next experiment is Es-2. Described as above. The settings on record: Gynecologic cancer cell panel viability, ATPlite luminescence, 48 h; series mostly up to 57.5 µM. An outline of the steps:
as §2

In another experiment the test system is Hek293T. The description is as above. The settings on record: Gynecologic cancer cell panel viability, ATPlite luminescence, 48 h, control line for the selectivity index; series mostly up to 57.5 µM. In a few lines: as §2
A further experiment concerns JEG-3. Described as above. The settings on record: Gynecologic cancer cell panel viability, ATPlite luminescence, 48 h; series mostly up to 57.5 µM. An outline of the steps:
as §2

A further experiment concerns OV90. The description is as above. The settings on record: Gynecologic cancer cell panel viability, ATPlite luminescence, 48 h; series mostly up to 57.5 µM. In a few lines: as §2
Another experiment has as its system PA-1. Described as above. The settings on record: Gynecologic cancer cell panel viability, ATPlite luminescence, 48 h; series mostly up to 57.5 µM. An outline of the steps: as §2
A further experiment deals with Tov-21-G. Described as above. The settings on record: Gynecologic cancer cell panel viability, ATPlite luminescence, 48 h; series mostly up to 57.5 µM. An outline of the steps:
as §2

The test system of another experiment is Tov112D. Described as above. The settings on record: Gynecologic cancer cell panel viability, ATPlite luminescence, 48 h; series mostly up to 57.5 µM. In a few lines: as §2

A number with no mark means an inactive call. Records with an inconclusive call do not appear. Activity calls are given as the source filed them. Calls follow the shape of the dose curve; as a rule, active = well fitted curve in the direction sought with a large enough effect; inconclusive = small, poorly fitted or top-dose-only effect, or another doubt; inactive = no such curve, though single readings can be large; an effect the other way counts as inactive or inconclusive.

Chain of Phospholipid hydroperoxide glutathione peroxidase GPX4 (Homo sapiens) (P36969 whole entry, looked up): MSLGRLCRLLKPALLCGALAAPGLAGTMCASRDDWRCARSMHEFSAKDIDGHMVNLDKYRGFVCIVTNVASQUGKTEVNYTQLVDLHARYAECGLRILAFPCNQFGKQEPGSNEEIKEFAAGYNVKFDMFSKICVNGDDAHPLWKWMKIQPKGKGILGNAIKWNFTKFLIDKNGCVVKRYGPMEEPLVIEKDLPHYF
Chain of Glutathione peroxidase 1 (Homo sapiens) (P07203 whole entry, looked up): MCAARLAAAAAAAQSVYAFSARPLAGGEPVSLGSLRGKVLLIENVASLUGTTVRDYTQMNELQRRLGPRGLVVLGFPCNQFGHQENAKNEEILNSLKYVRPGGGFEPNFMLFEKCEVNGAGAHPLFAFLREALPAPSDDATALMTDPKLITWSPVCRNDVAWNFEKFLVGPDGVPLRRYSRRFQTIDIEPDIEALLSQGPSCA

Turning to `CN(C(=O)C(c1ccccc1)c1ccccc1)[C@H](CN1CC[C@H](O)C1)c1ccccc1`, the Potency entry in [1], in experiment [2], in experiment [3], in [4], in experiment [5] and in experiment [7] was “inactive” each time. The Potency entry (in [8]; in the experiment with C33A; in the experiment with CAOV3; with CASKI; in the experiment on Es-2; in the experiment with Hek293T) was “inactive” each time. Besides, the Potency result in the experiment on JEG-3, in the experiment on OV90, in the experiment on PA-1, in the experiment with Tov-21-G and in the experiment on Tov112D was “inactive” in each case. Further, the compound was classed as inactive (in experiment [6]; in the experiment on CRL-7250). Also, the max response in the experiment with NIH3T3 is 3.64%.

In the case of `CN1CCCCC1Cn1cc(C(=O)c2cc([N+](=O)[O-])ccc2I)c2ccccc21` (configuration not stated), the Potency entry in experiment [1], in experiment [2], in experiment [3], in [4], in experiment [5] and in experiment [8] was “inactive” throughout. For the same compound, the Potency entry in the experiment on C33A, in the experiment on CAOV3, with CASKI, in the experiment with Es-2, in the experiment on Hek293T and in the experiment on JEG-3 was “inactive” each time. In addition, the Potency result with OV90, in the experiment on PA-1, in the experiment with Tov-21-G and in the experiment with Tov112D was “inactive” in each case. Besides, the call (in [6]; with NIH3T3) was inactive. For the same compound, the max response in the experiment with CRL-7250 is 2.06%.

With `COC1CC(O[C@H]2CC[C@@]3(C)C(CCC4C3CC[C@]3(C)C(C5=CC(=O)OC5)CCC43O)C2)OC(C)C1OC1OC(COC2OC(CO)C(O)C(O)C2O)C(O)C(O)C1O` (some centres not stated), the Potency result in experiment [1], in experiment [2], in experiment [4] and in [5] was “inactive” throughout. Also, in experiment [6], the activity change, negative = inhibition was -3.95% [at 11.6 µM]. The activity change, negative = thiol reactive in [7] is 0.284% [at 11.5 µM]. For the same compound, in [8], the activity, negative = inhibition is 0.592% [at 11.6 µM]. Moreover, the Potency was 693 nM (active) in the experiment on CRL-7250; 2240 nM (active) with C33A; 3160 nM (active) with Es-2; 3550 nM (active) with Hek293T; 2240 nM (active) in the experiment on PA-1; 2240 nM (active) with Tov-21-G. In the experiment on Tov112D, the Potency is 794 nM (active). Also, the max response with NIH3T3 was 2.72%.

On to `CC(=O)O[C@H]1C[C@]2(O)[C@@H]3CC[C@@H]4C[C@@H](O)CC[C@]4(C)[C@H]3CC[C@]2(C)[C@H]1c1ccc(=O)oc1`, for which the Potency entry in experiment [2], in [3], in experiment [4], in [5], in experiment [7] and in experiment [8] was “inactive” each time. Further, the result in experiment [6] was inactive. The Potency in the experiment on CRL-7250 was 51.7 nM (active); with C33A it was 28.2 nM (active); with CAOV3, 158 nM (active); in the experiment on CASKI it was 398 nM (active); in the experiment on Es-2, 100 nM (active); in the experiment with Hek293T, 89.1 nM (active). The Potency in the experiment with JEG-3 was 316 nM (active); in the experiment on PA-1, 100 nM (active); in the experiment on Tov-21-G, 89.1 nM (active). For the same compound, the max response with NIH3T3 is -9.3%.

Take `CC(C)[C@H]1OC(=O)[C@H](Cc2ccccc2)N(C)C(=O)[C@@H](C(C)C)OC(=O)[C@H](Cc2ccccc2)N(C)C(=O)[C@@H](C(C)C)OC(=O)[C@H](Cc2ccccc2)N(C)C1=O`: the Potency result (in experiment [2]; in experiment [3]; in [5]; in experiment [7]; in experiment [8]; with C33A) was “inactive” in each case. The Potency result in the experiment with CAOV3, with CASKI, in the experiment with Es-2, in the experiment on JEG-3, with OV90 and in the experiment with Tov-21-G was “inactive” in each case. In addition, the Potency entry with Tov112D was “inactive”. Moreover, the result in experiment [6] was inactive. Moreover, the Potency is 4850 nM (active) in the experiment on CRL-7250 and 7940 nM (active) in the experiment on PA-1.

Source of the values: PubChem BioAssay (NCATS).
